# Results taken from a collection of fitness landscapes (doi:10.1016/j.celrep.2020.107928).
# The full ranking holds about 81,000 sequences; the median of “one-hybrid fitness for binding NBS DNA” is about -0.1, and the highest 2% start at about 0.36. The full list was thinned out, with the highest values kept by preference.
# B1: Caulobacter ParB omega fusion; a variant is named by its letters at X, in order, B8GW30 (parent)
# chain: MESVVVGEPGMSEGRRGLGRGLSALLGEVDAAPAQAPGEQLGGSREAPIEILQRNPDQPRRTFREEDLEDLSNSIREKGVLQPILVRPSPDTAGEYQIVAGERAWRAAQRAGLKTVPIMVRELDDLAVLEIGIIENVQRADLNVLEEALSYKVLMEKFERTQENIAQTIGKSXSHVANXMRLLXLPDEVQSYLVSGELTAXHARAIAAAADPVALAKQIIEGGLSVRETEALARKAPNLSAGKSKGGRPPRVKDTDTQALESDLSSVLGLDVSIDHRGSTGTLTITYATLEQLDDLCNRLTRGI
# Variants of: B1
# Assay: one-hybrid fitness for binding NBS DNA (the Noc-binding site; scaled: cognate 1, non-cognate 0); higher = stronger binding
# Details: with NBS DNA site
# Outline: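 Pre- and post-selection plasmids were Illumina-sequenced, three replicate libraries were pooled, and any variant with under 10 reads was removed. The libraries were Caulobacter ParB with four specificity codons randomised, selected in E. coli USO through a HIS3 reporter whose site is 19 bp from the promoter. Cells grew 48 hours at 37°C on M9 without histidine, with 0.1 mM IPTG and 5 mM 3-AT. Fitness is the log change in variant-to-wild-type read ratio, rescaled against cognate and non-cognate.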
row,Variant,one-hybrid fitness for binding NBS DNA
1,QQIY,≤ 0.2
2,QQPR,0.365
3,QQPN,≤ 0.2
4,QQIR,0.435
5,QQPP,≤ 0.2
6,QQIC,≤ 0.2
7,IMNC,≤ 0.2
8,QCIE,≤ 0.2
9,GPNL,≤ 0.2
10,RRIT,0.788
11,RPPT,≤ 0.2
12,RRIP,≤ 0.2
13,RCPT,≤ 0.2
14,RRPT,0.694
15,RCIT,0.289
16,QIKI,≤ 0.2
17,GQNR,≤ 0.2
18,PQLG,≤ 0.2
19,DMRR,≤ 0.2
20,NMRR,≤ 0.2
21,QMQN,≤ 0.2
22,QMHP,≤ 0.2
23,QMHN,≤ 0.2
24,QMQR,0.55
25,QMYR,0.507
26,QMQD,≤ 0.2

row,Variant,one-hybrid fitness for binding NBS DNA
1,QMYF,≤ 0.2
2,QMHR,0.647
3,QMER,0.324
4,QMRR,1.02
5,YCIR,≤ 0.2
6,PWLA,≤ 0.2
7,PATL,≤ 0.2
8,QMDR,0.403
9,QMDD,≤ 0.2
10,QMGK,0.221
11,QMGR,0.591
12,QMNN,≤ 0.2
13,QMIR,0.398
14,QMPR,0.323
15,QMDF,≤ 0.2
16,QMNR,0.637
17,QMGC,≤ 0.2
18,QMIP,≤ 0.2
19,QMNH,0.284
20,KASM,≤ 0.2
21,RNWE,≤ 0.2
22,WRSG,≤ 0.2
23,HNPS,≤ 0.2
24,AKVR,≤ 0.2
25,ERAT,≤ 0.2
26,FHRT,≤ 0.2

row,Variant,one-hybrid fitness for binding NBS DNA
1,HTGY,≤ 0.2
2,KAEC,≤ 0.2
3,QAVP,≤ 0.2
4,CWTT,≤ 0.2
5,THIP,≤ 0.2
6,NAAC,≤ 0.2
7,FHTW,≤ 0.2
8,GAEY,≤ 0.2
9,QSSD,≤ 0.2
10,QSSR,0.526
11,QHSR,0.51
12,QKSN,≤ 0.2
13,QHSD,≤ 0.2
14,QHSN,≤ 0.2
15,QKSD,≤ 0.2
16,QISR,0.386
17,QSSP,≤ 0.2
18,QISP,≤ 0.2
19,QISS,0.228
20,QKSR,0.65
21,RKLW,≤ 0.2
22,VHYS,≤ 0.2
23,PGDT,≤ 0.2
24,KQTL,≤ 0.2
25,HGQT,≤ 0.2
26,APTM,≤ 0.2

row,Variant,one-hybrid fitness for binding NBS DNA
1,HNIL,≤ 0.2
2,QASH,≤ 0.2
3,QGSR,≤ 0.2
4,QPSP,≤ 0.2
5,QTSR,0.786
6,QPSR,0.44
7,QTSH,0.321
8,QASP,≤ 0.2
9,QWSR,0.229
10,QPSH,≤ 0.2
11,QTSD,≤ 0.2
12,QCSR,0.614
13,QASR,0.482
14,RVGY,≤ 0.2
15,YYRE,≤ 0.2
16,EWTK,≤ 0.2
17,SFAV,≤ 0.2
18,RSFI,≤ 0.2
19,ETCC,≤ 0.2
20,HGGG,≤ 0.2
21,QTAK,≤ 0.2
22,QMSN,≤ 0.2
23,QMSD,≤ 0.2
24,QMSR,0.557
25,KFFY,≤ 0.2
26,TGSL,≤ 0.2

row,Variant,one-hybrid fitness for binding NBS DNA
1,HQMR,≤ 0.2
2,YVSG,≤ 0.2
3,IRIE,≤ 0.2
4,RTTD,≤ 0.2
5,RHTT,0.427
6,RRTG,0.331
7,RRTT,0.716
8,RHTD,≤ 0.2
9,RTTN,≤ 0.2
10,RPTT,≤ 0.2
11,RHTH,≤ 0.2
12,RFTT,0.269
13,RRTQ,0.243
14,RTTT,0.543
15,RCTT,0.518
16,QQII,≤ 0.2
17,KSMI,≤ 0.2
18,KVWM,≤ 0.2
19,KATR,≤ 0.2
20,ALTC,≤ 0.2
21,AHCL,≤ 0.2
22,HGAA,≤ 0.2
23,HRGN,≤ 0.2
24,REMS,≤ 0.2
25,CAHR,≤ 0.2
26,LWHP,≤ 0.2

row,Variant,one-hybrid fitness for binding NBS DNA
1,QELW,≤ 0.2
2,YGQC,≤ 0.2
3,WRES,≤ 0.2
4,YVSL,≤ 0.2
5,HMQS,≤ 0.2
6,LYTW,≤ 0.2
7,RKTC,0.275
8,RKTT,0.666
9,RLTN,≤ 0.2
10,RGTT,≤ 0.2
11,RKTP,≤ 0.2
12,RMTL,≤ 0.2
13,RMTK,≤ 0.2
14,RLTT,0.454
15,RLTD,≤ 0.2
16,RSTT,0.426
17,RMTT,0.434
18,RETT,≤ 0.2
19,DHNC,≤ 0.2
20,YATH,≤ 0.2
21,QISK,≤ 0.2
22,CLVT,≤ 0.2
23,DRWC,≤ 0.2
24,SNWL,≤ 0.2
25,SNVR,≤ 0.2
26,DAAD,≤ 0.2

row,Variant,one-hybrid fitness for binding NBS DNA
1,TRAA,≤ 0.2
2,DDQR,≤ 0.2
3,RITF,≤ 0.2
4,RATT,0.415
5,RATQ,≤ 0.2
6,RATK,≤ 0.2
7,RITG,≤ 0.2
8,RITT,0.421
9,TSFV,≤ 0.2
10,LPSF,≤ 0.2
11,RRWP,≤ 0.2
12,RRWN,0.222
13,RRWH,0.401
14,RRWD,≤ 0.2
15,RRWF,≤ 0.2
16,RRWS,0.628
17,HLQS,≤ 0.2
18,MSNG,≤ 0.2
19,HQPF,≤ 0.2
20,PSTH,≤ 0.2
21,GLWQ,≤ 0.2
22,RYTT,0.461
23,RYTN,≤ 0.2
24,RYTR,0.469
25,RYTD,≤ 0.2
26,RYTP,≤ 0.2

row,Variant,one-hybrid fitness for binding NBS DNA
1,RYTS,0.453
2,RYTC,≤ 0.2
3,RYTH,≤ 0.2
4,RYTK,≤ 0.2
5,TSVC,≤ 0.2
6,LPCE,≤ 0.2
7,YSAT,≤ 0.2
8,QMLH,≤ 0.2
9,QMLR,0.5
10,QALR,0.424
11,QSLD,≤ 0.2
12,QKLN,≤ 0.2
13,QKLR,0.491
14,QSLH,≤ 0.2
15,QSLR,0.452
16,QKLP,≤ 0.2
17,QALP,≤ 0.2
18,QALH,≤ 0.2
19,QMLD,≤ 0.2
